Assay outcomes (PubChem)
Hits are enriched below; roughly 17% of the tested compounds scored in any of these assays.
TDP1 cell noCPT = qHTS for Inhibitors of human tyrosyl-DNA phosphodiesterase 1 (TDP1): qHTS in cells in absence of CPT; Potency, µM (top dose mostly 46.2 µM), for inactives: at the top dose activity change, negative = growth inhibition, most hits filed as inhibitors; 420,000 compounds, 15% hits; DT40 Tdp1-/- hTDP1 cells, no CPT, ATP luminescence, 48 h; further: on the % scale 0 is the no-effect control and ±100 the full control effect; nearly all actives have a fitted effect of over 55% in size
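Growth kinetics read by CellTiter-Glo luminescence after ≥48 hr at 37 °C. Cells: DT40 Tdp1-/- stably carrying human TDP1, 400 per well, compound exposure in the absence of CPT (DMSO vehicle).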
TDP1 cell CPT = qHTS for Inhibitors of human tyrosyl-DNA phosphodiesterase 1 (TDP1): qHTS in cells in presence of CPT. chicken DT40 Tdp1-/-;hTDP1 cells + 20 nM CPT, ATP luminescence, 48 h. Potency, µM (top dose mostly 46.2 µM), without a hit: at the highest dose activity change, negative = growth inhibition, hits mostly inhibitors. 420,000 compounds, 12% hits. AID 686979, 2013; further: on the % scale 0 is the no-effect control and ±100 the full control effect; nearly all actives have a fitted effect of over 55% in size
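Chicken DT40 Tdp1-/- cells complemented with human TDP1, 400 cells/well, exposed to compounds plus 20 nM camptothecin for at least 48 h at 37 C; viability read as ATP content by CellTiter-Glo luminescence.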
HT1080 IDH1KD tx = qHTS for induction of synthetic lethality in tumor cells producing 2HG: qHTS for the HT-1080-IDH1KD cell line | 360,000 compounds, 2% hits | Potency, µM (series often up to 46.1 µM), inactives show at the highest dose activity, negative = toxicity, most hits filed as cytotoxic | AID 686971, 2013 | HT-1080 IDH1 knockdown viability, ATP luminescence, 48 h;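 further: 0% = DMSO wells and -100% = cell-free medium wells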
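Cytotoxicity counter-line: IDH1KD HT-1080, 48 h, CellTiter-Glo. Curves classed by r2, magnitude and activity.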
HepG2 tox = qHTS for Inhibitors of TGF-b: Cytotox Counterscreen; HepG2 CAGA-GFP viability, ATP luminescence, 18 h; Potency, µM (doses to about 46.1 µM), for the others: at the highest dose activity change, negative = cytotoxicity, usual class: cytotoxic; 410,000 compounds, 0.76% hits; AID 588856, 2011
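CellTiter-Glo luminescence gave cytotoxicity after 18 hours at 37 degrees C. The cells were HepG2 CAGA-GFP in 1% FBS DMEM, stimulated with 500 pg/mL TGF-beta after compound addition. %Activity was normalised to no-cell wells (complete cell-killing) and DMSO (no toxicity), and curves were fitted and classified.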
HT1080-NT tox = qHTS for induction of synthetic lethality in tumor cells producing 2HG: qHTS for the HT-1080-NT fibrosarcoma cell line; Potency, µM (doses to about 46.1 µM), without a hit: at the top dose activity, negative = less viability, usual class: cytotoxic; HT-1080-NT fibrosarcoma viability, CellTiter-Glo ATP luminescence, 48 h; 360,000 compounds, 1.6% hits;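 further: NT is the 2HG producing partner of a matched IDH1 knockdown line; 0% = DMSO-treated cells and -100% = media-only wells without cells; nearly all actives have a fitted effect of over 55% in size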
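Viability of the 2HG-overproducing fibrosarcoma line after 48 hours of compound exposure at 37 degrees C was determined by luminescence with CellTiter-Glo, and concentration-effect curves were then fitted and categorized.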
TGFb SMAD3 inh = qHTS for Inhibitors of TGF-b | HepG2 CAGA-GFP TGF-b/SMAD3 reporter, GFP fluorescence, 18 h; TGF-beta stimulated, 500 pg/mL final | Potency, µM (series often up to 46.1 µM), for the others: at the highest dose activity, negative = inhibition, actives largely listed as inhibitors | 410,000 compounds, 1.2% hits; further: on the % scale 0 is the no-effect control and ±100 the full control effect; nearly all actives have a fitted effect of over 65% in size
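Read-out: total well GFP (ex488/em500-530) summed from mean per-cell fluorescence. Cells: HEPG2 CAGA-GFP, 1% FBS DMEM, 18 h at 37 degrees C with 500 pg/mL final TGF-beta. Unstimulated wells served as the full-inhibition control; stimulated DMSO wells = 0%.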
Starred values were filed as active, the others as inactive; ? = inconclusive; nt = no result shown. The call rests on the fitted dose curve; in most records, active means well fitted curve in the direction sought with a large enough effect; inconclusive means small, poorly fitted or top-dose-only effect, or another doubt; inactive means no such curve, though single readings can be large; an effect the other way counts as inactive or inconclusive. Potency means the concentration at half of the fitted maximal effect.

SMILES | TDP1 cell noCPT | TDP1 cell CPT | HT1080 IDH1KD tx | HepG2 tox | HT1080-NT tox | TGFb SMAD3 inh
CC(C)N1C(=O)/C(=C\c2nc3ccccc3c(=O)n2-c2ccccc2)c2ccccc21 | 16.4µM* | 23.1µM* | ? | -21.7% | ? | -14.8%
CC1Cc2ccccc2N1C(=O)c1nn(C)cc1Br (stereo not drawn) | -18.2% | -8.0% | -3.5% | -13.2% | -1.9% | 0.0%
COc1cc2c(cc1OC)C(C)N(C(=O)c1cc3n(n1)C(C(F)(F)F)CC(c1ccco1)N3)CC2 (stereo not drawn) | ? | ? | -22.0% | -9.3% | -19.5% | ?
CCOC(=O)c1cc2c(=O)n3ccccc3nc2n(Cc2ccco2)c1=NC(=O)c1ccc(Br)cc1 | -83.5% | 18.4µM* | nt | -14.9% | nt | ?
CCNC(=O)C1CCCN(C(=O)c2cccc(Cl)c2)CC1 (stereo not drawn) | 1.2% | -8.7% | 8.5% | -9.3% | 22.9% | -12.3%
Cc1cccc(N/C(N)=N/c2nc(C)cc(C)n2)c1 | 16.4µM* | ? | -15.4% | -2.8% | -15.7% | -9.5%
O=C(NNc1ccccc1)C(=O)NNc1ccccc1 | ? | -5.8% | 1.16µM* | -1.4% | -18.1% | -8.4%
O=[N+]([O-])c1cc(-c2nc(-c3ccccc3)no2)ccc1N1CCCC1 | -11.7% | -6.8% | nt | 4.1% | nt | -17.1%
Cc1cc(C)c(NC(=O)Cc2ccc(-n3c(C)nc4cccnc43)cc2)c(C)c1 | 20.6µM* | 18.4µM* | nt | -25.2% | nt | 12.6µM*
CC(C)Cn1c(SCC(=O)Nc2ncccn2)nc2ccccc21 | 14.9% | 1.0% | -1.4% | -19.6% | -1.3% | -11.5%
CCCN(Cc1cccs1)C(=O)Nc1ccc(OCC)cc1 | ? | -22.0% | nt | -14.6% | nt | -5.9%
CN(C)CCNc1ncnc2c1ncn2[C@H]1CN(Cc2ccc(-c3ccccc3)cc2)C[C@@H](CO)O1 | 20.6µM* | 29.1µM* | 20.6µM* | -87.5% | 6.51µM* | 15.8µM*
C[C@H](NC(=O)N1CCn2c1nc1ccccc12)C(=O)NC1CC1 | 15.9% | 0.0% | 14.4% | 0.0% | 6.4% | -0.3%
COc1ccccc1CNC(=O)C1CCN(S(=O)(=O)c2ccc3[nH]c(=O)ccc3c2)CC1 | -16.9% | -7.5% | nt | -0.7% | nt | 3.3%
COc1ccccc1N1CCN(C(=O)c2ccc(N3CCCCS3(=O)=O)cc2)CC1 | -14.3% | ? | 0.0% | 0.0% | -4.6% | -1.0%
CC(c1nc2ccccc2[nH]1)N(C(=O)Cc1csc2ccccc12)c1cccnc1 (stereo not drawn) | ? | ? | 3.0% | -1.8% | 5.1% | -17.4%
Cc1cnc(NC(=O)CSc2ncc(-c3ccccc3)n2Cc2ccco2)s1 | ? | 18.4µM* | ? | -27.0% | ? | ?
Cc1[nH][nH]c(=O)c1N=Nc1ccc(Br)c(Cl)c1 | 23.1µM* | ? | 6.5% | -33.1% | 10.6% | 2.9%
COc1cc(C(=S)N2CCCC2)cc(OC)c1O | 4.2% | -4.9% | 12.5% | 1.2% | 14.7% | -27.9%
CCCOc1ccc(C2CC(=O)Nc3cc(OC)c(OC)cc32)cc1 (stereo not drawn) | -29.4% | ? | -20.5% | -6.7% | -1.8% | ?
CCNC(=O)/C(C#N)=C/c1c(N2CCN(c3ccc(OC)cc3)CC2)nc2c(C)cccn2c1=O | 20.6µM* | ? | -4.3% | -30.1% | -19.4% | -23.0%
O=C(Nc1ccccc1N1CCN(C(=O)c2ccccc2)CC1)c1cc(Br)ccc1Cl | 23.1µM* | 18.4µM* | -22.9% | -19.6% | -15.3% | 9.1%
